# PubChem BioAssay AID1224904 (Broad Institute, 2016)
# Among all 37,000 compounds or so, about 290 (0.78%) were called active. Not shown: some 10% with an inconclusive outcome.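 How the source made its calls: active means mean inhibition of at least 10% in the main channel, exceeding the control channel by a set limit; inconclusive means inhibition of 10% or more but channel gap under a set limit; inactive means mean inhibition below 10%.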 The full list was thinned out, with actives kept by preference.
# Experiment: inhibitors of DUX4-driven ZSCAN4 reporter expression, primary screen, 293T cells, Gaussia and Italica luciferase (AID 1224904);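 on activity change, negative = inhibition: 0% = median of neutral control wells and -100% = median of positive control wells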
# Settings: 293T-iDUX4 ZSCAN4-Gaussia luciferase reporter, 24 h, stronger effect = lower value, concentration not given here; for Gaussia minus Italica difference: measured here: selective DUX4 reporter inhibition
# [1] = measured here: Italica tet-on control reporter
SMILES,"activity change, negative = inhibition","activity change, negative = inhibition [1] [%]",Gaussia minus Italica difference [%]
CCC(=O)N1CC2(C1)[C@@H](c1ccc(C3=CCCC3)cc1)[C@@H](CO)N2C(=O)COC,2.59% (inactive),3.57,-0.983
CNC(=O)C[C@H]1CC[C@@H]2[C@H](COc3ccc(NC(=O)Nc4ccc(F)c(F)c4)cc3C(=O)N2C)O1,-0.979% (inactive),-3.84,2.86
C[C@@H](NC(=O)[C@@H]1[C@@H](CO)[C@@H]2Cn3c(ccc(C4=CCCCC4)c3=O)[C@@H]2N1C)c1ccccc1,3.54% (inactive),1.39,2.15
C[C@@H]1CN([C@@H](C)CO)C(=O)c2c(c3ccccc3n2C)-c2ccccc2CO[C@H]1CN(C)S(=O)(=O)c1cccs1,-5.46% (inactive),-1.09,-4.37
CC(C)[C@@H]1COCc2cn(nn2)CC[C@@H](C)C(=O)N1,-4.81% (inactive),-0.475,-4.34
C[C@@H]1CN([C@@H](C)CO)C(=O)c2c(c3ccccc3n2C)-c2ccccc2CO[C@@H]1CN(C)Cc1cccc(C(=O)O)c1,7.37% (inactive),5,2.36
C[C@@H]1CN([C@@H](C)CO)C(=O)c2c(c3ccccc3n2C)-c2ccccc2CO[C@@H]1CN(C)Cc1ccc2c(c1)OCCN2C,-2.06% (inactive),2.22,-4.27
CC(C)NC(=O)N1[C@H](CO)[C@@H]2c3ccccc3N(C(=O)Nc3cccc(Cl)c3)C[C@@H]21,5.76% (inactive),2.62,3.13
CC(C)CC#Cc1ccc([C@@H]2[C@@H](CO)N3C(=O)CN(C(=O)c4cnccn4)C[C@@H]23)cc1,-2.25% (inactive),4.38,-6.63
COc1ccccc1C#Cc1ccc([C@@H]2[C@@H](CO)N3CCCCN(S(C)(=O)=O)C[C@@H]23)cc1,-1.08% (inactive),5.65,-6.73
C[C@@H](O)C#Cc1ccc([C@@H]2[C@H]3CN(C(=O)c4ccc5c(c4)OCO5)CCCCN3[C@H]2CO)cc1,1.93% (inactive),10.3,-8.36
Cc1noc(C)c1NC(=O)N[C@@H]1C=C[C@H](CC(=O)N2CCCCC2)O[C@H]1CO,5.84% (inactive),1.64,4.2
OC[C@H]1[C@@H](c2ccc(C#CC3(O)CCCC3)cc2)[C@H]2CN(Cc3cncnc3)CCCCN21,13.2% (inactive),12.8,0.35
C[C@H](NC(=O)C[C@H]1C=C[C@H](NS(=O)(=O)c2cccc(F)c2)[C@@H](CO)O1)c1ccccc1,2.8% (inactive),1.12,1.67
O=C(C[C@@H]1CC[C@H]2[C@@H](COC[C@H](O)CN2C(=O)Nc2ccccc2)O1)NCCc1ccncc1,-0.33% (inactive),7.03,-7.36
O=C(NC[C@@H]1[C@@H](c2ccccc2)[C@H](CO)N1C(=O)Cc1cccnc1)C1CC1,3.18% (inactive),4.6,-1.42
COc1cccc(-c2ccc([C@@H]3[C@@H](CO)N(C(=O)c4ccccn4)[C@H]3C#N)cc2)c1,5.81% (inactive),-1.92,7.74
COc1cccc(CNC(=O)C[C@@H]2CC[C@H]3[C@@H](COc4ccc(NC(=O)c5cccs5)cc4C(=O)N3C)O2)c1,-0.0474% (inactive),-2.71,2.66

SMILES,"activity change, negative = inhibition","activity change, negative = inhibition [1] [%]",Gaussia minus Italica difference [%]
Cc1ccc(S(=O)(=O)N(C)C[C@H]2OCc3ccccc3-c3ccccc3C(=O)N([C@@H](C)CO)C[C@@H]2C)cc1,10.1% (inactive),2.48,7.63
CCCNC(=O)N(C)C[C@@H]1Oc2ncc(C#CCc3ccccc3)cc2C(=O)N([C@@H](C)CO)C[C@H]1C,5.53% (inactive),3.94,1.6
CN1C(=O)c2cc(NC(=O)c3cnccn3)ccc2OC[C@@H]2O[C@H](CC(=O)NC3CCC3)CC[C@@H]21,3.24% (inactive),0.171,3.07
COCCN(C[C@H]1[C@@H](c2ccccc2)[C@H](CO)N1C(=O)C1CCC1)C(C)=O,-2.05% (inactive),5.46,-7.51
CO[C@H]1CN(C)C(=O)c2ccc(NC(=O)Nc3ccccc3)cc2OC[C@@H](C)N(C(=O)CC2CC2)C[C@@H]1C,-6.56% (inactive),5.38,-11.9
CCC(=O)N1C[C@@H](O)COC[C@H]2O[C@H](CC(=O)NCC3CCCCC3)CC[C@@H]21,1.84% (inactive),0.272,1.57
CN1C(=O)c2cc(NC(=O)c3cscn3)ccc2OC[C@H]2O[C@@H](CC(=O)NCC3CC3)CC[C@H]21,-3.18% (inactive),-1.57,-1.61
COc1ccc2c3c(n(C)c2c1)[C@@H](CO)N(C(=O)c1ccccn1)CC31CN(C)C1,15.3% (inactive),6.61,8.66
C[C@H](NC(=O)C[C@@H]1C=C[C@H](NC(=O)CN2CCOCC2)[C@H](CO)O1)c1ccccc1,4.92% (inactive),1.16,3.76
COc1ccccc1C#Cc1ccc([C@H]2[C@@H](C#N)N(C(=O)C3CCCCC3)[C@@H]2CO)cc1,-1.13% (inactive),-0.0756,-1.05
CC(C)NC(=O)Nc1ccc2c(c1)C(=O)N(C)[C@H]1CC[C@H](CC(=O)NCc3ccc(F)cc3)O[C@H]1CO2,-1.78% (inactive),-0.912,-0.872
CN1C(=O)c2cc(NC(=O)c3ccc(F)cc3)ccc2OC[C@H]2O[C@H](CC(=O)N3CCOCC3)CC[C@@H]21,1.69% (inactive),-7.81,9.5
C/C=C/c1ccc([C@H]2[C@@H](CO)N(C(=O)CN(C)C)C23CN(C(=O)C2CCCC2)C3)cc1,-0.233% (inactive),-6.7,6.47
COCC(=O)N1[C@H](CNC(=O)c2ccccn2)[C@H](c2ccccc2)[C@@H]1CO,-0.865% (inactive),1.68,-2.54
O=C(Cc1ccncc1)N1C[C@@H]2N[C@H](C1)C2c1ccc(-c2ccc(F)cc2)cc1 (some centres undefined),-3.63% (inactive),1.35,-4.98
CCCNC(=O)N1C[C@@H](C)[C@@H](OC)CN(C)C(=O)c2ccc(NC(=O)C3CCC3)cc2OC[C@@H]1C,-2.74% (inactive),-2.2,-0.535
O=C(C1CCCCC1)N1CC(=O)N2[C@H](CO)[C@@H](c3ccc(-c4ccccc4F)cc3)[C@@H]2C1,-8.07% (inactive),-1.6,-6.47
